Laboratory results as given in PubChem BioAssay (Tox21).
Inconclusive results are not listed. Active and inactive are the calls of the source. Unless noted, calls follow the shape of the full dose curve.

Key:
[1] = qHTS assay to identify small molecule agonists of the vitamin D receptor (VDR) signaling pathway - cell viability counter screen (AID 743224; active = well fitted curve in the direction sought with a large enough effect in the repeat runs; an effect the other way counts as inactive or inconclusive; also: series mostly up to about 63 µM; % is scaled to controls: 0 for no effect and ±100 for the full control effect; nearly all actives have a fitted effect of over 50% in size)
Summary of the method: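 VDR-bla cells were preincubated 4 h at 37C/5% CO2, then exposed to compounds for 16 h. After the 2 h room-temperature bla FRET read, CellTiter-Glo was added to the same wells and luminescence read after 30 min.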

[2] = qHTS assay to identify small molecule antagonists of the vitamin D receptor (VDR) signaling pathway - cell viability counter screen (AID 743225; active = well fitted curve in the direction sought with a large enough effect in the repeat runs; an effect the other way counts as inactive or inconclusive; also: % is scaled to controls: 0 for no effect and ±100 for the full control effect; nearly all actives have a fitted effect of over 50% in size)
Summary of the method: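 VDR-UAS-bla HEK 293T cells were plated and incubated 4 h at 37C, then dosed with compound plus 3 nM (final) 1-alpha,25-dihydroxyvitamin D3 for 16 h. After the 2 h beta-lactamase read, viability in the same wells was read as CellTiter-Glo luminescence after 30 min at room temperature.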

[3] = qHTS assay to identify small molecule agonists of the NFkB signaling pathway (AID 1159509; active = well fitted curve in the direction sought with a large enough effect in the signal ratio in the repeat runs, not every such curve was filed as active; the % refers to the signal ratio; also: series mostly up to about 61 µM; % is scaled to controls: 0 for no effect and ±100 for the full control effect)
Summary of the method: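 NFkB-bla ME-180 cells with a beta-lactamase reporter under an NF-kB response element were plated overnight, treated with compounds in DMSO for 5 hr at 37 C, then loaded with FRET substrate for 1.5 hr at room temperature.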

[4] = qHTS assay to identify small molecule agonists of the NFkB signaling pathway - cell viability counter screen (AID 1159515); also: series mostly up to about 61 µM; % is scaled to controls: 0 for no effect and ±100 for the full control effect; nearly all actives have a fitted effect of over 55% in size
Summary of the method: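 NFkB-bla ME-180 cells, 2,000/well, were plated overnight at 37 C, 5% CO2, then exposed to compounds in DMSO for 5 hr. After the bla FRET read, CellTiter-Glo was added to the same wells; luminescence was read after 30 min at room temperature.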

[5] = qHTS assay to identify small molecule agonists of the endoplasmic reticulum stress response signaling pathway (AID 1159516; active = well fitted activation curve with a large enough effect in the signal ratio in the repeat runs, not every such curve was filed as active; the % refers to the signal ratio; also: % is scaled to controls: 0 for no effect and ±100 for the full control effect)
Summary of the method: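 CellSensor ESRE-bla HeLa cells, carrying a beta-lactamase reporter driven by the ER stress response element, were plated overnight and exposed to compounds for 5 hr at 37 C. Reporter activity was read as FRET substrate fluorescence after 2 hr at room temperature.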

[6] = qHTS assay to identify small molecule agonists of the endoplasmic reticulum stress response signaling pathway - cell viability counter screen (AID 1159517); also: series mostly up to about 61 µM; % is scaled to controls: 0 for no effect and ±100 for the full control effect; nearly all actives have a fitted effect of over 50% in size
Summary of the method: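 Luminescence readout: CellTiter-Glo, 30 min RT, same wells as the ESRE-bla reporter read. HeLa ESRE-bla, 1,500 cells/well, o/n 37 C; cpd 5 hr 37 C/5% CO2.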

[7] = target: Nuclear receptor ROR-gamma (Homo sapiens) (UniProt P51449); test: qHTS assay to identify small molecule antagonists of the retinoid-related orphan receptor gamma (ROR-gamma) signaling pathway (AID 1159521; active = well fitted curve in the direction sought with a large enough effect in the repeat runs; an effect the other way counts as inactive or inconclusive;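 also: CHO cells with doxycycline inducible ROR-gamma driving an RORE luciferase reporter; top concentration of the series differs between compounds; % is scaled to controls: 0 for no effect and ±100 for the full control effect; nearly all actives have a fitted effect of over 50% in size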)
Summary of the method: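 Tet-on ROR-gamma CHO cells with ROR response element-luciferase reporter; compounds added 2 hr before 1 uM doxycycline induction, then 16 hr at 37 C. Antagonism scored as decreased ONE-Glo luminescence.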

[8] = qHTS assay to identify small molecule agonists of the AP-1 signaling pathway - cell viability counter screen (AID 1159525); also: nearly all actives have a fitted effect of over 55% in size
Summary of the method: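 ME-180 AP-1-bla, 2500 cells/well, Opti-MEM + 0.5% dialyzed FBS; overnight 37 °C; cpd 15-pt titration, 5 h 37 °C; CellTiter-Glo 30 min RT; luminescence read; normalised to TOAB and DMSO controls.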

[9] = qHTS assay to identify small molecule agonists of the AP-1 signaling pathway (AID 1159526); also: % is scaled to controls: 0 for no effect and ±100 for the full control effect
[10] = qHTS assay to identify small molecule antagonists of the retinoid-related orphan receptor gamma (ROR-gamma) signaling pathway - cell viability counter screen (AID 1159520; active = well fitted curve in the direction sought with a large enough effect in the repeat runs; an effect the other way counts as inactive or inconclusive)
Summary of the method: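 Tet-on ROR gamma CHO cells (1,000/well) were plated 4 hr, given compounds in DMSO for 2 hr at 37 C, then induced with 1 uM final doxycycline for 16 hr. Viability was read as ATP by CellTiter-Glo luminescence after 30 min.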

CCCCC(CC)COC(=O)c1ccccc1O (configuration not stated)
inactive: Potency [1] | Potency [2] | outcome [3] | outcome [4] | outcome [5] | outcome [6] | Potency [7] | Potency [8] | outcome [9]

O=c1cc(CO)occ1O
inactive: Potency [1] | Potency [2] | outcome [3] | outcome [4] | outcome [6] | outcome [10] | Potency [7] | Potency [8] | outcome [9]

Cc1sccc1Br
inactive: Potency [2] | outcome [3] | outcome [4] | outcome [5] | outcome [6] | Potency [7] | Potency [8] | outcome [9]

CCOC(=O)C(=O)OCC
inactive: Potency [2] | outcome [3] | outcome [4] | outcome [5] | outcome [6] | Potency [7] | Potency [8] | outcome [9]

CCS(=O)(=O)c1ccc(OC)c(C(=O)OC)c1
inactive: Potency [1] | Potency [2] | outcome [3] | outcome [4] | outcome [5] | outcome [6] | Potency [7] | Potency [8] | outcome [9]

FC1(F)C(F)(F)C(F)(F)C2(F)C(F)(F)C(F)(F)C(F)(F)C(F)(F)C2(F)C1(F)F (configuration not stated)
inactive: Potency [1] | Potency [2] | outcome [3] | outcome [4] | outcome [5] | outcome [6] | Potency [7] | Potency [8] | outcome [9]

C[C@H](NC(CCc1ccccc1)C(=O)O)C(=O)N1CCC[C@H]1C(=O)O (some centres not stated)
inactive: Potency [1] | Potency [2] | outcome [3] | outcome [4] | outcome [5] | outcome [6] | Potency [7] | Potency [8] | outcome [9]

CN1CCC(=C2c3ccccc3CC(=O)c3sccc32)CC1
inactive: Potency [1] | Potency [2] | outcome [3] | outcome [4] | outcome [6] | outcome [10] | Potency [7] | Potency [8] | outcome [9]

O=C(O)COc1nn(Cc2ccccc2)c2ccccc12
inactive: Potency [1] | Potency [2] | outcome [3] | outcome [4] | outcome [6] | outcome [10] | Potency [7] | Potency [8] | outcome [9]

CCc1cccc2c(CCO)c[nH]c12
inactive: Potency [1] | Potency [2] | outcome [3] | outcome [4] | outcome [6] | outcome [10] | Potency [7] | Potency [8] | outcome [9]

CC/C=C\CC/C=C/C(OCC)OCC
inactive: Potency [1] | Potency [2] | outcome [3] | outcome [4] | outcome [6] | outcome [10] | Potency [7] | Potency [8] | outcome [9]

Cc1ccc(=O)n(-c2ccccc2)c1
inactive: Potency [2] | outcome [3] | outcome [4] | outcome [6] | outcome [10] | Potency [7] | Potency [8] | outcome [9]

COc1nc(N)nc2c1ncn2[C@@H]1O[C@H](CO)[C@@H](O)[C@@H]1O
inactive: Potency [1] | Potency [2] | outcome [3] | outcome [4] | outcome [6] | Potency [7] | Potency [8] | outcome [9]

CCO/C([O-])=N/c1c[n+](N2CCOCC2)no1
inactive: Potency [1] | Potency [2] | outcome [3] | outcome [4] | outcome [6] | Potency [7] | Potency [8] | outcome [9]

CCOC(=O)[C@H](CCc1ccccc1)N[C@@H](C)C(=O)N1[C@H](C(=O)O)C[C@@H]2CCC[C@@H]21
inactive: Potency [2] | outcome [3] | outcome [4] | outcome [6] | outcome [10] | Potency [7] | Potency [8] | outcome [9]

Cc1[nH]c(=O)c(C#N)cc1-c1ccc2nccn2c1
inactive: Potency [2] | outcome [3] | outcome [4] | outcome [6] | outcome [10] | Potency [7] | Potency [8] | outcome [9]

CC(C)(c1ccc(O)cc1)c1ccc(O)cc1
inactive: Potency [2] | outcome [3] | outcome [4] | outcome [6] | outcome [10] | Potency [8] | outcome [9]

C/C=C(\C)C#N
inactive: Potency [1] | Potency [2] | outcome [3] | outcome [4] | outcome [6] | outcome [10] | Potency [7] | Potency [8] | outcome [9]

CCN(Cc1ccncc1)C(=O)C(CO)c1ccccc1 (configuration not stated)
inactive: Potency [1] | Potency [2] | outcome [3] | outcome [4] | outcome [6] | Potency [7] | Potency [8] | outcome [9]

NS(=O)(=O)c1ccccc1Cl
inactive: Potency [1] | Potency [2] | outcome [3] | outcome [4] | outcome [6] | outcome [10] | Potency [7] | Potency [8] | outcome [9]

COc1ccc2c(c1)c(CC(=O)OCC(=O)O)c(C)n2C(=O)c1ccc(Cl)cc1
inactive: Potency [1] | Potency [2] | outcome [3] | outcome [4] | outcome [6] | outcome [10] | Potency [7] | Potency [8] | outcome [9]

Cc1cccn2c(=O)c(-c3nnn[nH]3)cnc12
inactive: Potency [2] | outcome [3] | outcome [4] | outcome [6] | activity, negative = cytotoxicity [10] 0.0857% [at 19 µM] | Potency [7] | viability change, negative = cytotoxic [8] -0.287% [at 15.8 µM] | outcome [9]
